Consider 40 compounds from PubChem BioAssay (NCI).

Compounds without any hit were thinned out: in the full panel of roughly 83,000, 20% have a hit.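 The test compound was applied at a single concentration to cells in 96-well plates for 48 hours, and percent growth was recorded.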 Unmarked numbers belong to inactive results. Calls of active or inactive are those of the source.

This test relates to T-47D breast. The test is described as follows: NCI-60 one-dose screen, 48 h (100 = growth as untreated, 0 = no growth, -100 = all killed). As to conditions: 10 µM. On the procedure:
Growth inhibition of the T-47D human tumor cell line is measured as a screen for anti-cancer activity. Cells are grown in 96 well plates and exposed to the test compound for 48 hours. Compounds are tested at a single concentration, which is 10^-5 M for most compounds. The reported endpoint is percent growth (GI% or GIPRCNT), where numbers from 0 - 100% represent growth inhibition, and numbers from -100% - 0 represent cell death. For example, a value of 40 represents 60% growth inhibition. A value of 0 means no net growth occurred over the course of the experiment. A value of -40 indicates 40% of cells at the beginning of the experiment died by the end of the experiment. A value of -100 means all cells are dead at the end of the experiment.
NCI-60 Human Tumor Cell Lines Screen was performed using the standard one-dose NCI protocol, which is described in more detail at https://dtp.cancer.gov/discovery_development/nci-60/default.htm.
Compounds with GIPRCNT values below 10 were considered active. Activity score was based on GIPRCNT using the following formula: […]
Score is 0 for GIPRCNT values of 100 or above, 50 for GIPRCNT values of 0, and 100 for GIPRCNT values of -100.
Consider `CC1(C)N=C(N)N=C(N)N1c1cccc(Br)c1`, for which the growth was 80.9%.
For `CC(=O)Nc1cccc(NC(C)=O)n1` the value was 87.1%; for `Nc1ccc(NC(=O)c2cccc(N)c2)cc1`, 95.9%; for `COc1ccccc1NC(=O)c1cc2cc(Br)ccc2cc1O`, 9.84% (active).
For `O=C1C=C(O)C(=O)C=C1O` the value was 93.9%; for `COc1cc2nc3cc([N+](=O)[O-])ccc3c(Cl)c2cc1OC`, 83.2%; for `N#CSc1cc(S(N)(=O)=O)ccc1N`, 104%.
For `O=c1[nH]c(O)c(/C=C2/C=Nc3ccccc32)[nH]1` the value was 85.5%; for `CCOC(=O)CCCS(C)(=O)=O`, 102%; for `CCn1c(=O)n(C)c2c(=O)n(C)c(=O)n(C)c21`, 98%.
For the compound `Cc1c(C(=O)O)c(=O)n(-c2ccccc2)n1C`, the growth is 98.8%.
Then `O=C(c1ccccc1)C1CCC1`, with 99.7%.
For `CC1(C(N)=O)CCC(C(=O)O)C1(C)C` (stereo not given) the value was 91.3%; for `O=C(O)CCCCNC(=O)c1ccccc1`, 88.2%.
For `CCN(CC)CCNc1ccc(CO)c2sc3ccccc3c(=O)c12` the value was 48.3%.
For `CCOC(=O)C/C(C)=N\O`, the growth is 98.3%.
For `CNc1nc(NC)c2cn[nH]c2n1` the value was 101%; for `CCOC(=O)CCCC(=O)OCC`, 96.4%.
In the case of `C#Cc1cccc(NC(=O)c2ccc(Cl)cc2Cl)c1`, the growth is 95.2%.
On to `N#CC(=Nc1cccc(F)c1)C1=C(O)c2ccccc2C1=O`, for which the growth is 83.2%.
For `CCCCCCCCCCC1CO1` (stereo not given) the value was 103%; for `COc1ccc(C(=O)C(Br)C(Br)C(=O)O)cc1` (stereo not given), 106%; for `COC(=O)Nc1nc2ccc(C(=O)c3cccs3)cc2[nH]1`, 91.1%.
For `O=[N+]([O-])c1cccc(C(F)(F)F)c1` the value was 105%.
For `Cc1cc(C)c(CC(=O)O)c(C)c1` the value was 106%.
As to `CC(C)OC(C(=O)O)c1ccccc1` (stereo not given), the growth is 91.5%.
Then `Brc1cnc2ccccc2c1`, with 108%.
For `NC(C(=O)O)C(O)c1ccco1` (stereo not given) the value was 98%; for `N#Cc1ccc(OC(=O)Nc2ccc(Cl)c(Cl)c2)cc1`, 27.9%; for `NCCCN`, 98.6%.
In the case of `O=c1c2ccccc2c(Br)c(Br)c2ccccc12`, the growth is 53.5%.
For `COc1ccc(/C=C/c2cccc[n+]2C)cc1` the value was 97.4%; for `COc1ccc(C(O)c2ccccc2)cc1` (stereo not given), 87.3%.
For `OCC1OC(OC2C(O)C(CO)OC2(CO)OC2OC(CO)C(O)C(O)C2O)C(O)C(O)C1O` (stereo not given), the growth is 110%.
Then `c1ccc(Sc2ccccc2)cc1`, with 99.6%; and `Cc1ccc(CCCC(=O)O)c(C)c1`, with 95.2%; and `O=C1Cc2ccccc2C(=O)O1`, with 108%.
Then `Cc1nc2ccccc2c(C(=O)O)c1O`, with 91.3%.
`Cc1cc(C)cc(NCCC#N)c1`: the growth is 107%.
For `CCCC(C)OCC(=O)O` (stereo not given) the value was 126%.
